Assay results: PubChem BioAssay (NCATS)
Values joined by “and” are separate entries in the source; they are usually repeats but may differ in a detail not shown here. Equal entries are not always repeated. Records with an inconclusive call do not appear. Entries that show only a call come without a potency. Active and inactive are the calls of the source. Unless noted, calls follow the shape of the dose curve; as a rule, active = well fitted curve in the direction sought with a large enough effect; inconclusive = small, poorly fitted or top-dose-only effect, or another doubt; inactive = no such curve, though single readings can be large; an effect the other way counts as inactive or inconclusive.

Tests used:
[1] = Cell Viability - N2a (AID 540); conditions: N2a mouse neuroblastoma cell viability; activity change, negative = cytotoxicity: at 92.2 µM (top of the series); also: nearly all actives have a fitted effect of over 45% in size
How it was run: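 First, 1500 N2a cells per well incubate 5 hr at 37 °C; next, compounds are added and incubated 40 hr at 37 °C; finally CellTiter-Glo is added and luminescence read after 20 min, with AC50 derived by Hill modeling.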

[2] = Cell Viability - NIH 3T3 (AID 541); conditions: NIH 3T3 cell viability, qHTS; activity change, negative = cytotoxicity: at 92.2 µM (top of the series); also: nearly all actives have a fitted effect of over 25% in size
How it was run: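 AC50 values reflect concentration-dependent loss of intracellular ATP in NIH 3T3 cells after 40 hr treatment in complete culture medium, quantified by luciferase-based luminescence.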

[3] = Cell Viability - Renal Proximal Tubule (AID 545); conditions: renal proximal tubule cells viability, primary cells of rat origin; activity change, negative = cytotoxicity: at 91.7 µM (top of the series); also: nearly all actives have a fitted effect of over 40% in size
How it was run: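 Rat renal proximal tubule primary cells, 1000/well, exposed to compounds for 40 hr at 37 °C in complete medium; cellular ATP read by CellTiter-Glo luminescence. AC50 from concentration-response fitted with standard Hill equation.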

[4] = Cell Viability - LYMP2-003 (AID 965);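 also: cells exposed to compounds for 24 h before reading; nearly all actives have a fitted effect of over 50% in size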
How it was run: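 Human lymphoblastoid LYMP2-003 cells, 2500/well, exposed to compounds for 24 h at 37 C in complete medium. Viability read as intracellular ATP by CellTiter-Glo luminescence; AC50 from Hill-equation fits of qHTS concentration-response data.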

[5] = Cell Viability - LYMP2-021 (AID 974);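 also: compound exposure lasts 24 hours at 37 °C; nearly all actives have a fitted effect of over 55% in size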
How it was run: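 Concentration-response cytotoxicity in a human lymphoblastoid line: 24 hr treatment at 37 C in complete culture medium, tetraoctylammonium bromide as positive control, luminescent ATP quantitation as viability measure.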

[6] = Cell Viability - LYMP2-012 (AID 982);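 also: cellular ATP by luciferase luminescence where a drop means cytotoxicity; cells exposed to compound for one day before reading; nearly all actives have a fitted effect of over 55% in size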
[7] = target: Glucocorticoid receptor (Homo sapiens) (UniProt P04150); test: qHTS assay for small molecule antagonists of glucocorticoid receptor signaling (AID 588533; active = well fitted inhibition curve with a large enough effect in the signal ratio, with a control signal flat, not every such curve was filed as active; the % refers to the signal ratio)
Chain of Glucocorticoid receptor (Homo sapiens) (P04150 whole entry, looked up): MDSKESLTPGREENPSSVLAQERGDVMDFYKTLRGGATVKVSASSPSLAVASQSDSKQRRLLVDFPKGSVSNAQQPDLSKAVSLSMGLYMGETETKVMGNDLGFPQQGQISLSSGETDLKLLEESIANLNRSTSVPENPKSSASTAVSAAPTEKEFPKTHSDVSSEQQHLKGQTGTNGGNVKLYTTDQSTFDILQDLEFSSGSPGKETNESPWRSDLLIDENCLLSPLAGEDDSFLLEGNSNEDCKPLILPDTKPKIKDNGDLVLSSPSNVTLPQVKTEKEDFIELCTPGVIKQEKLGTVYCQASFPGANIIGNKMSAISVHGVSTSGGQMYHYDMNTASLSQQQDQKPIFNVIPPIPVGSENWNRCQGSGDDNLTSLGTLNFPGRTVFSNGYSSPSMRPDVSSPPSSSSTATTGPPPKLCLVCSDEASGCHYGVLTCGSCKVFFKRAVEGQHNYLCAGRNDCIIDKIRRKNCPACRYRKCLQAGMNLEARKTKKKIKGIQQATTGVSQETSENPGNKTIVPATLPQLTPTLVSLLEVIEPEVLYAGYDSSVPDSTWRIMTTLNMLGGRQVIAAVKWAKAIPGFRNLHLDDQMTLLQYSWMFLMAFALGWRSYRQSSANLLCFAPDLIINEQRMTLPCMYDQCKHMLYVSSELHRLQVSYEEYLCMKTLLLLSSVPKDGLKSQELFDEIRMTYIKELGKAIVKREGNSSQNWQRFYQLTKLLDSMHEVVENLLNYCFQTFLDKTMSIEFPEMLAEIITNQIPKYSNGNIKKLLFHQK
How it was run: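 Antagonist-mode qHTS: compound titrations added to GRE-bla HeLa cells, then dexamethasone 2 nM final; 18 h, 37 C. CCF4 FRET fluorescence normalized to dexamethasone and DMSO; IC50 from Hill fit.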

[8] = qHTS assay for small molecule antagonists of peroxisome proliferator-activated receptor delta signaling (AID 588535); conditions: HEK293T PPARd-UAS-bla, beta-lactamase FRET ratio, 18 h; 460 nm channel;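 also: cells co-treated with a PPAR-delta agonist as stimulator during compound exposure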
How it was run: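 Cells were seeded at 4000 per well in assay medium containing 2% charcoal/dextran FBS and held 5 hrs at 37 C. Compounds were then added for 18 hrs. CCF4 substrate was applied for 2 hrs at room temperature before fluorescence reading.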

[9] = target: Peroxisome proliferator-activated receptor gamma (Homo sapiens) (UniProt P37231); test: qHTS assay for small molecule agonists of peroxisome proliferator-activated receptor gamma signaling (AID 588536; active = well fitted curve in the direction sought with a large enough effect in the signal ratio, with a control signal flat, not every such curve was filed as active; the % refers to the signal ratio)
Chain of Peroxisome proliferator-activated receptor gamma (Homo sapiens) (P37231 whole entry, looked up): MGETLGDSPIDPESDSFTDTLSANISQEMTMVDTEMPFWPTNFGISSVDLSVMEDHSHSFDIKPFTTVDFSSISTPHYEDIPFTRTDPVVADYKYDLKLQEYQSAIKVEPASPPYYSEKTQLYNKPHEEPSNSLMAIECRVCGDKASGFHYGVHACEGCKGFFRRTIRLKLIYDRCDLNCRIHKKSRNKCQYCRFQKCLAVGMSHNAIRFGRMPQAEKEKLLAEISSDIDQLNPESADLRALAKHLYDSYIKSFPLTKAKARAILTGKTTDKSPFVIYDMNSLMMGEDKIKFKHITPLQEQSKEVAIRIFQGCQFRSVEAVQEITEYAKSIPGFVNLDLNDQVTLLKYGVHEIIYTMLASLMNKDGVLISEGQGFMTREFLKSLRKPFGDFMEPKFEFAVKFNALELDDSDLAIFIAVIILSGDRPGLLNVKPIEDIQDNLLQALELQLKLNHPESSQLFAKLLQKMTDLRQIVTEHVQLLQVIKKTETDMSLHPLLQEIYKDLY
How it was run: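 Test agents, titrated, stimulated HEK293 UAS-bla cells overnight (16 h, 37 C). Substrate CCF4 was then added for two hours at room temperature before fluorescence reading.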

[10] = target: Peroxisome proliferator-activated receptor gamma (Homo sapiens) (UniProt P37231); test: qHTS assay for small molecule antagonists of peroxisome proliferator-activated receptor gamma signaling (AID 588537; active = well fitted inhibition curve with a large enough effect in the signal ratio, with a control signal flat, not every such curve was filed as active; the % refers to the signal ratio;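 also: reporter cells co-stimulated with 50 nM rosiglitazone agonist during compound treatment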)
How it was run: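 Step one: plate 3000 HEK293 UAS-bla cells per well in medium with 1% stripped serum and hold 6-6.5 h at 37 C. Step two: add compound and 50 nM agonist for 16 h. Step three: CCF4 loading, fluorescence read.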

[11] = target: Retinoic acid receptor RXR-alpha (Homo sapiens) (UniProt P19793); test: qHTS assay for small molecule agonists of retinoid X receptor alpha signaling (AID 588544; calls by dose curve)
Chain of Retinoic acid receptor RXR-alpha (Homo sapiens) (P19793 whole entry, looked up): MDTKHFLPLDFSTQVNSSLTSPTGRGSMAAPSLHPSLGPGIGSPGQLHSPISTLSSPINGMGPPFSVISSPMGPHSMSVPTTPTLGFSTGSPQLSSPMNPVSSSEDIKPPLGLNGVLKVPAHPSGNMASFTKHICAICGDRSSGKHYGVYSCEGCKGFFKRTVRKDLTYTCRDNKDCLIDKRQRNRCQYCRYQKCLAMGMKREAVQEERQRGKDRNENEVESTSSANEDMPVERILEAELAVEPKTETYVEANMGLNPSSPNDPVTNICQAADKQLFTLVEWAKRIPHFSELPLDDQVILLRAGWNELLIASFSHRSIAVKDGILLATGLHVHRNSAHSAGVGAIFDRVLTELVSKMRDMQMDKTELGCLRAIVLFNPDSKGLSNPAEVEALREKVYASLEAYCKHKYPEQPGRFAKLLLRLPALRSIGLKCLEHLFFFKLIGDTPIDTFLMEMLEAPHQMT

[12] = qHTS assay for small molecule agonists of the antioxidant response element (ARE) signaling pathway (AID 651741; active = well fitted activation curve with a large enough effect in the signal ratio; the % refers to the signal ratio)
How it was run: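 HepG2 ARE-bla cells plated at 2,000 cells/well and incubated 5 h at 37 C/5% CO2 received 23 nL compound in DMSO. After 16 h at 37 C, LiveBLAzer B/G FRET substrate was applied for 2 h at room temperature and fluorescence read.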

[13] = target: Tumor necrosis factor (Homo sapiens) (UniProt P01375); test: qHTS assay to identify small molecules that stimulate Tumor Necrosis Factor-alpha (TNF-alpha) secretion (AID 651757; active = well fitted curve in the direction sought with a large enough effect in the signal ratio; the % refers to the signal ratio)
Chain of Tumor necrosis factor (Homo sapiens) (P01375 whole entry, looked up): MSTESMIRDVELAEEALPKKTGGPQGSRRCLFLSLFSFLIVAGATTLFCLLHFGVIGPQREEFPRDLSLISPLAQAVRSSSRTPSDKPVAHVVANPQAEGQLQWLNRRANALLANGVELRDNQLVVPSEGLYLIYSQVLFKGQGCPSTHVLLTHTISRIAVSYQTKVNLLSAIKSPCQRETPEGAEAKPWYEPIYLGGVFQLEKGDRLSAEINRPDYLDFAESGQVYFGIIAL
How it was run: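 Secreted TNF-alpha from compound-treated THP-1 cells (17 hrs, 37 C) was quantified with a homogeneous time-resolved fluorescence antibody assay.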

[14] = qHTS assay for small molecule agonists of the antioxidant response element (ARE) signaling pathway measured by Nrf2-dependant transcriptional activity - cell viability counter screen (AID 720653; active = well fitted curve in the direction sought with a large enough effect in the repeat runs; an effect the other way counts as inactive or inconclusive); conditions: ARE-bla HepG2 viability, CellTiter-Glo ATP luminescence, 16 h; max response: stronger effect = lower value
How it was run: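 ARE-bla HepG2 cells treated with compounds for 16 h at 37C; this counter screen measures viability as intracellular ATP by CellTiter-Glo luminescence after 30 min at room temperature.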

[15] = target: Mitogen-activated protein kinase 10 (Mus musculus) (UniProt Q61831); test: JNK3 AlphaScreen Assay (AID 530; active = well fitted curve in either direction with a large enough effect, not every such curve was filed as active;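 also: kinase came from lysate of stimulated human HepG2 cells; signal reports phosphorylation of biotinylated GST-cJun 1-79 at Ser73 with 10 µM ATP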)
How it was run: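 qHTS format: compounds tested as titrations against IL-1beta/TNF-alpha-activated HepG2 lysate JNK3 with biotin-GST-cJun substrate and 10 uM ATP at room temperature. Loss of anti-phospho-cJun AlphaScreen signal indicates inhibition.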

[16] = target: Estrogen receptor (Homo sapiens) (UniProt P03372); test: qHTS assay for small molecule antagonists of estrogen receptor alpha signaling (AID 588513; active = well fitted curve in the direction sought with a large enough effect in the signal ratio, with a control signal flat, not every such curve was filed as active; the % refers to the signal ratio)
Chain of Estrogen receptor (Homo sapiens) (P03372 whole entry, looked up): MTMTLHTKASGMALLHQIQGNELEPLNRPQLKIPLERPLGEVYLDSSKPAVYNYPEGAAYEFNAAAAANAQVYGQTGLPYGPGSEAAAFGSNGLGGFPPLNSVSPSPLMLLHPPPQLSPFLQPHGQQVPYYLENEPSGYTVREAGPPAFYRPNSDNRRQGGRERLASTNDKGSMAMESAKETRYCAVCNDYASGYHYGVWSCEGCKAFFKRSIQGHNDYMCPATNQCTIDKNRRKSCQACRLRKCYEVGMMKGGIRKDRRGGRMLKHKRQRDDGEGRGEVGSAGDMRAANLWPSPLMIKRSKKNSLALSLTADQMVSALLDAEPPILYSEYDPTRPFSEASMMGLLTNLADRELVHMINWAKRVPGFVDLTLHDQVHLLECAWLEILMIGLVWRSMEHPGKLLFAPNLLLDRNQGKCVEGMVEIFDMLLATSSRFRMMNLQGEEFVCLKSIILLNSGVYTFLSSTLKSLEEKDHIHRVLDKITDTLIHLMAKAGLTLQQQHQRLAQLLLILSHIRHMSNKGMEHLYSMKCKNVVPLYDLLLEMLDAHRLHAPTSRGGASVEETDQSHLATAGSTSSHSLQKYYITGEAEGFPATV
How it was run: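 ER-alpha-UAS-bla GripTite HEK 293 cells in 2% charcoal/dextran-treated FBS medium; compounds titrated (1:2, duplicate), then stimulated with 0.5 nM 17-beta-estradiol for 18 h at 37C. CCF4 beta-lactamase fluorescence; Hill-fit IC50 and efficacy.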

[17] = target: Estrogen receptor (Homo sapiens) (UniProt P03372); test: qHTS assay for small molecule agonists of estrogen receptor alpha signaling (AID 588514; calls by dose curve; also: nearly all actives have a fitted effect of over 70% in size)
How it was run: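 Reporter-gene assay. […] controls beta-lactamase in HEK 293 GripTite cells; after 18 hrs with compound, CCF4 substrate is added for 2 hrs and fluorescence is read.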

[18] = target: Bile acid receptor (Homo sapiens) (UniProt Q96RI1); test: qHTS assay for small molecule antagonists of farnesoid X receptor signaling (AID 588526; calls by dose curve)
Chain of Bile acid receptor (Homo sapiens) (Q96RI1 whole entry, looked up): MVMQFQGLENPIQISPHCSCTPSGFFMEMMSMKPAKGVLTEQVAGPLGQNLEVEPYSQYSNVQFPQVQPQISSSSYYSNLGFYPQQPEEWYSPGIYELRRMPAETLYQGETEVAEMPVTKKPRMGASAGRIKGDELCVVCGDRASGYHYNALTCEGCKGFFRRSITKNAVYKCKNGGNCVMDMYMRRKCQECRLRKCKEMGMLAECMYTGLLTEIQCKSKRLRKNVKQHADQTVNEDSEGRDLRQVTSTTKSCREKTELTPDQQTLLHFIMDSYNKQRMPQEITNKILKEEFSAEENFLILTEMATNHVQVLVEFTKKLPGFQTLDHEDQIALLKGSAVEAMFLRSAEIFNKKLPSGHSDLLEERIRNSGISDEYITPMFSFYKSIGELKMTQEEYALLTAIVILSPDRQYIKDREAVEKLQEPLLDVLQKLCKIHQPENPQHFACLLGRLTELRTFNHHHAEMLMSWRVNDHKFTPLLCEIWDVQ
How it was run: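 Antagonist mode: titrated compounds tested against chenodeoxycholic acid stimulation (normalized to 50 uM CDCA and DMSO) in GeneBLAzer HEK293T cells for 16 h. Beta-lactamase read by CCF4 fluorescence; IC50 from Hill fits.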

[19] = target: Vitamin D3 receptor (Homo sapiens) (UniProt P11473); test: qHTS assay for small molecule antagonists of vitamin D receptor signaling (AID 588541; calls by dose curve;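 also: receptor activated by calcitriol during compound treatment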)
Chain of Vitamin D3 receptor (Homo sapiens) (P11473 whole entry, looked up): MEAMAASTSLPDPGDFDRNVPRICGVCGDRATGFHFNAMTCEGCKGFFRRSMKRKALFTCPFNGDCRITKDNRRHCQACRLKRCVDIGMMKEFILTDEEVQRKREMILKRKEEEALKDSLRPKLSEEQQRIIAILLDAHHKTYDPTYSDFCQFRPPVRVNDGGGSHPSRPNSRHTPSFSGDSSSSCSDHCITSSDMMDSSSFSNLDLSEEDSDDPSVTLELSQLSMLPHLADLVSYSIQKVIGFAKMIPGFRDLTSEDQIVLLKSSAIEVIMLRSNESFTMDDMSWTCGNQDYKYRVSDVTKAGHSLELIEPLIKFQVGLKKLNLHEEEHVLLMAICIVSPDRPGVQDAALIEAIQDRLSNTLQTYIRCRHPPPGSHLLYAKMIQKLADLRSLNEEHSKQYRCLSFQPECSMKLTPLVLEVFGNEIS
How it was run: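 VDR-UAS-bla HEK293T cells in 2% charcoal-stripped FBS were stimulated with 1-alpha,25-dihydroxyvitamin D3 (3 nM final) plus compound for 16 h at 37 C. The beta-lactamase CCF4 readout was normalized to 50 nM agonist and DMSO, and Hill fits gave IC50.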

[20] = qHTS assay to identify small molecules that stimulate interleukin-8 (IL-8) secretion (AID 651758; active = well fitted activation curve with a large enough effect in the signal ratio; the % refers to the signal ratio)
How it was run: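 THP-1 cells (2000/well) exposed to compound 16 h at 37 C; secreted IL-8 then detected by HTRF with cryptate- and XL665-labelled anti-IL-8 antibody pair after 1-3 h at room temperature.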

For `c1ccc(CSCc2ccccc2)cc1`, which activity change, negative = cytotoxicity [1] is on record?
Its activity change, negative = cytotoxicity is -17.4% (inactive).

What about the activity change, negative = cytotoxicity [2] of the same molecule?
The activity change, negative = cytotoxicity was -18.8% (inactive).

And the Potency [3]?
The Potency was “inactive”.

And the Potency [4]?
The Potency was “inactive”.

And the Potency [5]?
The Potency was “inactive”.

What about the Potency [6] of the same molecule?
The Potency was “inactive”.

And the Potency [7]?
Its Potency is “inactive”.

And the max response [8]?
The max response was 13.7%.

What about the outcome [9] of the same molecule?
Its outcome is “inactive”.

What about the Potency [10] of the same molecule?
The Potency was “inactive”.

What about the Potency [11] of the same molecule?
The Potency was “inactive”.

What about the Potency [12] of the same molecule?
The Potency was “inactive”.

What about the Potency [13] of the same molecule?
Its Potency is “inactive”.

What about the max response [14] of the same molecule?
The max response was -4.18% (inactive).

Which Potency [15] does the source give for `CCCC(=O)OC(=O)CCC` here?
Its Potency is “inactive”.

And the activity change, negative = cytotoxicity [1]?
The activity change, negative = cytotoxicity was -12.9% (inactive).

What about the Potency [4] of the same molecule?
The Potency was “inactive”.

What about the Potency [6] of the same molecule?
The Potency was “inactive”.

What about the max response [8] of the same molecule?
The max response was 16.1% and 21.1%.

And the outcome [9]?
The outcome was “inactive”.

What about the Potency [10] of the same molecule?
Its Potency is “inactive”.

What about the Potency [12] of the same molecule?
Its Potency is “inactive”.

And the Potency [13]?
Its Potency is “inactive”.

And the max response [14]?
The max response was -5.41% (inactive) and 18.3% (inactive).

Which results are given for `CC(C)OCC1CO1` (stereo not given)?
activity change, negative = cytotoxicity [1]: -7.39% (inactive); activity change, negative = cytotoxicity [2]: -16.9% (inactive); Potency [3]: inactive; Potency [4]: inactive; outcome [16]: inactive; Potency [17]: inactive; Potency [18]: inactive; max response [8]: 3.66%; outcome [9]: inactive; Potency [10]: inactive; Potency [19]: inactive; Potency [11]: inactive; Potency [12]: inactive

Which Potency [15] does the source give for `Cc1ccc(N)cc1[N+](=O)[O-]` here?
Its Potency is “inactive”.

What about the activity change, negative = cytotoxicity [1] of the same molecule?
The activity change, negative = cytotoxicity was -8.48% (inactive).

And the Potency [4]?
The Potency was “inactive”.

What about the Potency [5] of the same molecule?
The Potency was “inactive”.

What about the Potency [6] of the same molecule?
The Potency was “inactive”.

What about the Potency [7] of the same molecule?
The Potency was “inactive”.

And the max response [8]?
The max response was 35.9%.

And the outcome [9]?
Its outcome is “inactive”.

And the Potency [10]?
The Potency was “inactive”.

And the Potency [11]?
Its Potency is “inactive”.

What about the Potency [13] of the same molecule?
Its Potency is “inactive”.

Which activity change, negative = cytotoxicity [1] does the source give for `Cc1ccc(C(=O)O)cc1[N+](=O)[O-]` here?
The activity change, negative = cytotoxicity was 4.91% (inactive).

What about the activity change, negative = cytotoxicity [2] of the same molecule?
The activity change, negative = cytotoxicity was -13.4% (inactive).

What about the Potency [4] of the same molecule?
Its Potency is “inactive”.

What about the Potency [6] of the same molecule?
The Potency was “inactive”.

And the outcome [16]?
The outcome was “inactive”.

What about the Potency [17] of the same molecule?
Its Potency is “inactive”.

And the outcome [9]?
The outcome was “inactive”.

What about the Potency [10] of the same molecule?
Its Potency is “inactive”.

What about the Potency [19] of the same molecule?
The Potency was “inactive”.

And the Potency [11]?
Its Potency is “inactive”.

And the Potency [13]?
Its Potency is “inactive”.

And the max response [14]?
The max response was -1.34% (inactive).

Which activity change, negative = cytotoxicity [1] does the source give for `CCCCCCc1ccc(-c2ccc(C#N)cc2)cc1` here?
Its activity change, negative = cytotoxicity is -10.7% (inactive).

What about the activity change, negative = cytotoxicity [2] of the same molecule?
The activity change, negative = cytotoxicity was -12.5% (inactive).

And the Potency [3]?
Its Potency is “inactive”.

And the Potency [6]?
The Potency was “inactive”.

And the max response [8]?
Its max response is 11%.

And the Potency [20]?
Its Potency is “inactive”.

And the max response [14]?
Its max response is -11.9% (inactive).

With `C=CC1CO1` (stereo not given) as the molecule, how does the activity change, negative = cytotoxicity [1] read?
Its activity change, negative = cytotoxicity is 2.77% (inactive).

What about the activity change, negative = cytotoxicity [2] of the same molecule?
The activity change, negative = cytotoxicity was -8.56% (inactive).

What about the Potency [3] of the same molecule?
Its Potency is “inactive”.

And the Potency [5]?
Its Potency is “inactive”.

What about the Potency [6] of the same molecule?
Its Potency is “inactive”.

What about the Potency [7] of the same molecule?
Its Potency is “inactive”.

What about the outcome [9] of the same molecule?
The outcome was “inactive”.

What about the Potency [10] of the same molecule?
The Potency was “inactive”.

And the Potency [19]?
The Potency was “inactive”.

What about the Potency [11] of the same molecule?
Its Potency is “inactive”.

And the Potency [12]?
The Potency was “inactive”.

What about the Potency [13] of the same molecule?
Its Potency is “inactive”.

Which Potency [15] does the source give for `CCCCC(CC)COCCCN` (stereo not given) here?
Its Potency is “inactive”.

And the activity change, negative = cytotoxicity [2]?
The activity change, negative = cytotoxicity was -23.1% (inactive).

What about the Potency [3] of the same molecule?
The Potency was “inactive”.

What about the Potency [4] of the same molecule?
Its Potency is “inactive”.

And the Potency [5]?
Its Potency is “inactive”.

What about the Potency [6] of the same molecule?
Its Potency is “inactive”.

And the outcome [16]?
The outcome was “inactive”.

What about the Potency [17] of the same molecule?
Its Potency is “inactive”.

What about the Potency [18] of the same molecule?
The Potency was “inactive”.

And the max response [8]?
Its max response is 8.44%.

And the Potency [12]?
Its Potency is “inactive”.

And the Potency [13]?
Its Potency is “inactive”.

And the max response [14]?
The max response was -14.9% (inactive).

Which results are given for `COc1ccc(C(=O)Nc2ccccc2)cc1[N+](=O)[O-]`?
Potency [15]: inactive; activity change, negative = cytotoxicity [1]: -4% (inactive); Potency [4]: inactive; Potency [5]: inactive; Potency [6]: inactive; outcome [16]: inactive; Potency [18]: inactive; Potency [7]: inactive; outcome [9]: inactive; Potency [10]: inactive; Potency [19]: inactive; Potency [13]: inactive; max response [14]: 0.739% (inactive)
